# Source: paper PMC10668032, “Altered binding affinity of SIX1-Q177R correlates with enhanced WNT5A and WNT pathway effector expression in Wilms tumor”
# In all, about 33,000 sequences were measured (“e-score”: median about -0.053, highest 2% from about 0.38 on). The entries come from a sample that favours the highest values as a whole.
# Biological target: T1, SIX1 homeodomain (reference allele) (human, UniProt Q15475 108-198)
# T1 sequence: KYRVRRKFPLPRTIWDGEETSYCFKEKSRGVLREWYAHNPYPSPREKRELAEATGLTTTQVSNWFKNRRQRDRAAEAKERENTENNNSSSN
# Test: universal protein binding microarray; Universal all-10-mer PBM (8x60K, AMADID 030236), 300 nM GST-tagged protein, Alexa Fluor 488 anti-GST; buffer, salt, pH and temperature not stated (as in Berger); high values mean tight binding
# Conditions: protein: ivt; tags: N-terminal GST; dsDNA, one strand shown
# How it was run: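 Binding of GST-tagged homeodomains is given as 8-mer E-scores from the Universal PBM Analysis Suite. The proteins were produced by in vitro transcription/translation, quantified by anti-GST western blot against a recombinant GST standard curve, and applied in duplicate at 300 nM final concentration to universal 'all 10-mer' protein binding microarrays (8×60K format).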
row,Sequence,binding signal [E-score]
1,CATTATAC,0.28 ± 0.0245
2,ACGATTAA,0.152 ± 0.0367
3,AGGATATA,0.346 ± 0.0479
4,ATAATATC,0.358 ± 0.0729
5,ACGAATAT,0.179 ± 0.047
6,CTATCCTA,0.198 ± 0.0137
7,AGGGTATA,0.407 ± 0.0114
8,GGATAGAC,0.151 ± 0.00296
9,TATTAAAA,0.18 ± 0.0684
10,GAACGATC,0.236 ± 0.00301
11,ACGGATAA,0.216 ± 0.0405
12,ATAATACA,0.302 ± 0.0417
13,CGATCCTC,0.333 ± 0.00326
14,CAACACCA,0.282 ± 0.0199
15,ATCTGATC,0.419 ± 0.0129
16,AAGGTATT,0.248 ± 0.0945
17,GATCCGCA,0.411 ± 0.0362
18,ACCAGTAT,0.24 ± 0.0167
19,CGTCTCAA,0.286 ± 0.0622
20,ACTCAGGG,0.266 ± 0.0829
21,ATAGTGTA,0.205 ± 0.0143
22,GAGACGGA,0.272 ± 0.0111
23,AAGATACA,0.265 ± 0.0451
24,CCCTTCGG,0.2259 ± 0.00107
25,CATGATCA,0.177 ± 0.0294

row,Sequence,binding signal [E-score]
1,TGACACCA,0.466 ± 0.0154
2,TATCATGA,0.382 ± 0.0397
3,AACCGGAT,0.316 ± 0.00955
4,GATCTCGC,0.254 ± 0.0311
5,GTGTGAGA,0.245 ± 0.029
6,ATACGTAC,0.336 ± 0.0217
7,CGGTTATC,0.309 ± 0.0176
8,GTAATATA,0.226 ± 0.0387
9,GATCACAA,0.31 ± 0.0262
10,GGTACACC,0.298 ± 0.064
11,GACGACAC,0.164 ± 0.00255
12,ACACCGCA,0.351 ± 0.043
13,TATCCAGA,0.3343 ± 0.00221
14,CCGGATAG,0.361 ± 0.0142
15,AGATCATC,0.344 ± 0.0462
16,CTATCCAC,0.219 ± 0.0193
17,CATATACC,0.282 ± 0.0234
18,GATATACC,0.4592 ± 0.00376
19,ATATGCGG,0.274 ± 0.0261
20,GCTTATCC,0.304 ± 0.0229
21,TACATGTA,0.176 ± 0.041
22,CGATCGTA,0.212 ± 0.0626
23,AGTATTAA,0.233 ± 0.112
24,CCGATCAC,0.346 ± 0.0289
25,ATCATGCC,0.244 ± 0.0171

row,Sequence,binding signal [E-score]
1,CATATCAC,0.446 ± 0.0382
2,AGATATAA,0.261 ± 0.0786
3,ATCTCAAT,0.183 ± 0.0808
4,GATCTGGC,0.295 ± 0.0253
5,AGTTGATC,0.23 ± 0.0154
6,AGCGGATA,0.364 ± 0.0328
7,CTATACGA,0.1804 ± 0.000898
8,CGCTGATA,0.325 ± 0.0672
9,GTGTCATA,0.369 ± 0.0321
10,GGTATGAA,0.224 ± 0.00641
11,CCAAGATA,0.229 ± 0.0485
12,GATACCCA,0.4758 ± 0.00303
13,TCTACCCA,0.221 ± 0.0189
14,CGTTATAC,0.204 ± 0.0355
15,GGGTATGA,0.27 ± 0.0161
16,ACACCACC,0.293 ± 0.0475
17,ATGATCGA,0.173 ± 0.029
18,GGGGATGA,0.267 ± 0.0256
19,GATACAAC,0.305 ± 0.0152
20,AGTGATAT,0.451 ± 0.0283
21,CCGATACC,0.478 ± 0.00955
22,GATAGTGA,0.231 ± 0.0159
23,GATAAAAC,0.164 ± 0.00658
24,GATAACTA,0.154 ± 0.00881
25,GGAGATAC,0.41 ± 0.00953

row,Sequence,binding signal [E-score]
1,AGGATCTC,0.292 ± 0.0258
2,AGACGGGA,0.2 ± 0.0154
3,GATCTAGC,0.215 ± 0.0211
4,ATCACGAA,0.172 ± 0.0453
5,ATTGAGTA,0.192 ± 0.0104
6,CGGATTTA,0.196 ± 0.05
7,GGTGTTGA,0.258 ± 0.0174
8,GATAGGTA,0.325 ± 0.00657
9,GATGAGAC,0.20672 ± 0.00017
10,ATCAACCC,0.3364 ± 0.0021
11,GATCAGTA,0.347 ± 0.00373
12,CCGGTGTA,0.332 ± 0.0356
13,GAATGATC,0.306 ± 0.0507
14,AGTTGATA,0.406 ± 0.0373
15,AATATCGA,0.241 ± 0.0403
16,ATACCAAT,0.3482 ± 0.0028
17,CCCATCCG,0.191 ± 0.101
18,CAGGATGA,0.183 ± 0.0851
19,ATACCTAT,0.398 ± 0.0488
20,CACCGGCA,0.188 ± 0.0219
21,CTATCCCC,0.321 ± 0.0256
22,ATACCTCA,0.352 ± 0.0542
23,AGATCTCG,0.214 ± 0.0497
24,TATCGCCA,0.36392 ± 0.000113
25,CCCATCCC,0.154 ± 0.0727

row,Sequence,binding signal [E-score]
1,TATCACGA,0.373 ± 0.0201
2,TATGGTAA,0.166 ± 0.0578
3,GGATCCCC,0.419 ± 0.0404
4,GGGGGATA,0.4424 ± 0.00147
5,GTGGATAA,0.2486 ± 0.00124
6,AGTACGAT,0.248 ± 0.0454
7,CATTATCC,0.326 ± 0.00937
8,ACTATCGC,0.2364 ± 0.00196
9,GATCAGCA,0.235 ± 0.00865
10,ATATCAAT,0.421 ± 0.0559
11,ACAGTATA,0.287 ± 0.0542
12,ATACCCAG,0.382
13,ATCACATG,0.269 ± 0.0277
14,ATCAGGAG,0.188 ± 0.0305
15,CAATATCG,0.296 ± 0.0508
16,GATATGCA,0.4032 ± 0.00302
17,ATCTAGAT,0.26 ± 0.0531
18,CCATGATA,0.376 ± 0.00711
19,TCTCATAA,0.161 ± 0.0418
20,ACACGACT,0.162 ± 0.0387
21,GGTATCAC,0.497
22,ATACCGTA,0.391 ± 0.00392
23,AGGCGGAT,0.346 ± 0.0312
24,GATCATGA,0.273 ± 0.0126
25,ATACTGGG,0.225 ± 0.0379

row,Sequence,binding signal [E-score]
1,CGATATAG,0.362 ± 0.0306
2,ATCCGATG,0.253 ± 0.0575
3,AGATCACT,0.385 ± 0.0244
4,GATACCAC,0.462 ± 0.0103
5,GTAGATAC,0.289 ± 0.0214
6,ATCGCCTA,0.232 ± 0.0537
7,AGTATCAC,0.464 ± 0.0196
8,ACACCACA,0.328 ± 0.0113
9,AGATACTG,0.34203 ± 0.000156
10,CCTGTATC,0.365 ± 0.02
11,AGATCCCA,0.213 ± 0.0026
12,TATCAGCA,0.327 ± 0.0344
13,CCCCGCAC,0.189 ± 0.188
14,AGTATATG,0.207 ± 0.0381
15,ATATGTCG,0.272 ± 0.052
16,GGTGTCAC,0.476 ± 0.0116
17,AGCGATCA,0.206 ± 0.0525
18,CGCGGATC,0.365 ± 0.0314
19,AGCATATC,0.408 ± 0.0304
20,GGGTGTCA,0.4698 ± 0.00156
21,AGATAACG,0.191 ± 0.042
22,AGTGTACC,0.16 ± 0.0592
23,AGACCTAT,0.17 ± 0.0148
24,GGATTAAA,0.231 ± 0.111
25,GTGGGATA,0.348 ± 0.0178

row,Sequence,binding signal [E-score]
1,ATCGCTTG,0.156 ± 0.032
2,GCGATACC,0.4835 ± 0.00434
3,AACGACAC,0.276 ± 0.0085
4,CGATCTCC,0.31 ± 0.00569
5,GGTGATCA,0.315 ± 0.0247
6,AAGATATC,0.445 ± 0.0468
7,CCGGTATC,0.465 ± 0.014
8,ATCTCGAG,0.215 ± 0.0177
9,CGTGTATC,0.404 ± 0.0303
10,ATATTAAC,0.156 ± 0.0934
11,TGATCACA,0.254 ± 0.0125
12,CTCAGATA,0.31 ± 0.032
13,GACCTATC,0.269 ± 0.00861
14,TATACGGA,0.28 ± 0.0266
15,ATACACCC,0.391 ± 0.00614
16,CCGGATTA,0.351 ± 0.0231
17,GATTAGAA,0.184 ± 0.0514
18,ATAATACG,0.385 ± 0.0407
19,ATCATACC,0.351 ± 0.0212
20,CGGATCGC,0.395 ± 0.05
21,CCCCATCG,0.152 ± 0.0278
22,CGGTGTAA,0.257 ± 0.00735
23,GAGCAATA,0.151 ± 0.0211
24,ATAGCCTG,0.205 ± 0.031
25,AGACGGCA,0.197 ± 0.0126
